SMILES strings stand for the structures. Records with an inconclusive call do not appear. Where a call stands in place of a potency, no number is given. Calls of active or inactive are those of the source. The call rests on the fitted dose curve; in most records, active means well fitted cell-killing curve with a large enough effect; inconclusive means small, poorly fitted or top-dose-only effect, or effect the other way; inactive means no such curve, though single readings can be large or run the other way.
Potency means the concentration at half of the fitted maximal effect.

One assay can be described thus: Quantitative High-Throughput drug screen in 47 multiple myeloma cell lines against the NCATS MIPE library collection: XG1_PLB cell viability assay (AID 1919866). Further: nearly all actives have a fitted effect of over 35% in size. The conditions noted are these: CellTiter-Glo ATP, 48 h; series mostly up to 45.8 µM. The gist of the method: (§1)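 qHTS format: cells plated (500/well), pin-dosed with MIPE 4.0 compounds, kept 48 h at 37 °C. Readout was CellTiter-Glo luminescence, median RLU.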
(ATP-based viability assays read luminescence as a measure of living cells.)
As to `COc1cc(NC(=O)c2ccc(-c3ccc(Cl)cc3)o2)cc(OC)c1`, the Potency is 3.32 µM (active). On to `Clc1ccc(COC(Cn2ccnc2)c2ccc(Cl)cc2Cl)cc1` (centres undefined), for which the Potency is 18.7 µM (active). Turning to `N#CC1(c2ccc(NC(=O)c3cccnc3NCc3ccncc3)cc2)CCCC1`, the Potency was 20.9 µM (active). For `Cc1ccc(C(C)(O)c2nc3ccccc3s2)c(C)c1` (centres undefined), the Potency entry is “inactive”. On to `CC(=O)OC1C(C)OC(Oc2c(-c3ccc(O)cc3)oc3cc(O)cc(O)c3c2=O)C(O)C1OC(C)=O` (centres undefined), for which the Potency result is “inactive”. Regarding `COc1cc(O)c2c(c1)C(=O)c1cc(C)cc(O)c1C2=O`, the Potency result was “inactive”. Regarding `CC(C)(C)COc1ccc(-n2cc(C(=O)O)cn2)cc1C#N`, the Potency entry is “inactive”.

On to `Nc1ncnc2c1ncn2[C@@H]1O[C@@H](CO)[C@H](O)[C@H]1O`, for which the Potency entry is “inactive”.

On to `O=C(OCC#CCSc1nnc(-c2cccc3ccccc23)o1)c1cc2ccccc2s1`, for which the Potency result was “inactive”.

For `Cc1cnc(C(=O)O)c[n+]1[O-]`, the Potency entry was “inactive”.

On to `O=C1C[C@@H](c2ccc(O)cc2)Oc2cc(O)cc(O)c21`, for which the Potency result was “inactive”. Consider `CC1(C)Cc2c(sc(NC(=S)NC(=O)c3ccccc3)c2C(=O)O)CO1`, for which the Potency result is “inactive”.

Consider `CCC(CC)[C@H](NC(C)=O)[C@@H]1[C@H](O)[C@@H](C(=O)O)C[C@@H]1N=C(N)N`, for which the Potency entry was “inactive”.

Turning to `CC(C)C[C@H](CC(=O)O)C(=O)N[C@@H](Cc1c[nH]c2ccccc12)C(=O)N[C@@H](C)c1ccccc1`, the Potency result is “inactive”. In the case of `CC(C)(C)c1cc(C(=O)O)c(NC(=O)Nc2ccc3[nH]ncc3c2)s1`, the Potency result was “inactive”. As for `CNC(=O)c1ccc2cc(C3(O)CCn4cncc43)ccc2c1` (centres undefined), the Potency entry was “inactive”.

Consider `C[N+](C)(C)CC(=O)O`, for which the Potency entry was “inactive”. Turning to `COc1ccc(Cc2ccc(NC(N)=O)cc2)cc1-c1cccc(Cl)c1`, the Potency result is “inactive”. Consider `CCOC(=O)O[C@]1(C(=O)OCCl)CC[C@@H]2[C@H]3CCC4=CC(=O)C=C[C@]4(C)[C@@H]3[C@@H](O)C[C@@]21C`, for which the Potency entry was “inactive”. In the case of `O=c1ccn([C@@H]2O[C@H](CO)[C@H](O)[C@H]2O)c(=O)[nH]1`, the Potency result was “inactive”. With `CC(C)C(=O)Oc1ccc(CO)cc1[C@H](CCN(C(C)C)C(C)C)c1ccccc1`, the Potency entry was “inactive”.

The next assay is described as follows: Quantitative High-Throughput drug screen in 47 multiple myeloma cell lines against the NCATS MIPE library collection: VP6_DJ cell viability assay (AID 1919867). Further: nearly all actives have a fitted effect of over 40% in size. The conditions noted are these: ATP luminescence, 48 h; series mostly up to 45.8 µM. The gist of the method: as §1
Regarding `COc1cc(NC(=O)c2ccc(-c3ccc(Cl)cc3)o2)cc(OC)c1`, the Potency was 8.33 µM (active). Regarding `Cc1cccc(Nc2nc(-c3ccncc3)cs2)c1`, the Potency was 18.7 µM (active). Same read-out and setting: as for `Clc1ccc(COC(Cn2ccnc2)c2ccc(Cl)cc2Cl)cc1` (centres undefined), the figure is 20.9 µM (active); as for `N#CC1(c2ccc(NC(=O)c3cccnc3NCc3ccncc3)cc2)CCCC1`, 14.8 µM (active); as for `O=C1NC(=O)C(=Cc2ccc3c(c2)OC(F)(F)O3)S1`, 14.8 µM (active). In the case of `Cc1ccc(C(C)(O)c2nc3ccccc3s2)c(C)c1` (centres undefined), the Potency entry was “inactive”. Turning to `CC(=O)OC1C(C)OC(Oc2c(-c3ccc(O)cc3)oc3cc(O)cc(O)c3c2=O)C(O)C1OC(C)=O` (centres undefined), the Potency entry was “inactive”. Turning to `COc1ccc(-c2nc(N3CCOCC3)c3sc(CN(C)c4ncc(C(=O)NO)cn4)cc3n2)cn1`, the Potency result is “inactive”. On to `COc1ccc(C2CC(c3ccccc3)=NN2c2ccc(S(N)(=O)=O)cc2)cc1` (centres undefined), for which the Potency was 16.6 µM (active).

In the case of `NC(=O)NN=Cc1ccc([N+](=O)[O-])o1`, the Potency was 14.8 µM (active).

With `CO[C@H]1C[C@@H]2CC[C@@H](C)[C@@](O)(O2)C(=O)C(=O)N2CCCC[C@@H]2C(=O)O[C@H]([C@H](C)C[C@@H]2CC[C@H](OC(=O)C(C)(CO)CO)[C@H](OC)C2)CC(=O)[C@H](C)C=C(C)[C@@H](O)[C@@H](OC)C(=O)[C@H](C)C[C@H](C)C=CC=CC=C1C`, the Potency is 20.9 µM (active). Regarding `O=C(OCC#CCSc1nnc(-c2cccc3ccccc23)o1)c1cc2ccccc2s1`, the Potency entry was “inactive”.

On to `O=C(Nc1ccccc1Br)N[C@@H]1CCN(c2ccc(C(F)(F)F)cn2)C1`, for which the Potency was 18.7 µM (active). On the same count and under the same terms, as for `CC1(C)Cc2c(sc(NC(=S)NC(=O)c3ccccc3)c2C(=O)O)CO1`, the figure is 8.33 µM (active). Turning to `CCC(CC)[C@H](NC(C)=O)[C@@H]1[C@H](O)[C@@H](C(=O)O)C[C@@H]1N=C(N)N`, the Potency was 4.18 µM (active). Consider `CC(C)C[C@H](CC(=O)O)C(=O)N[C@@H](Cc1c[nH]c2ccccc12)C(=O)N[C@@H](C)c1ccccc1`, for which the Potency result is “inactive”.

For the compound `CC(C)(C)c1cc(C(=O)O)c(NC(=O)Nc2ccc3[nH]ncc3c2)s1`, the Potency result was “inactive”. Regarding `CNC(=O)c1ccc2cc(C3(O)CCn4cncc43)ccc2c1` (centres undefined), the Potency result is “inactive”. Take `CC[C@H]1OC(=O)[C@H](C)[C@@H](O[C@H]2C[C@@](C)(OC)[C@@H](O)[C@H](C)O2)[C@H](C)[C@@H](O[C@@H]2O[C@H](C)C[C@H](N(C)C)[C@@H]2O)[C@](C)(O)C[C@@H](C)CN(C)[C@H](C)[C@@H](O)[C@]1(C)O`: the Potency result was “inactive”.

Turning to `CCOC(=O)O[C@]1(C(=O)OCCl)CC[C@@H]2[C@H]3CCC4=CC(=O)C=C[C@]4(C)[C@@H]3[C@@H](O)C[C@@]21C`, the Potency is 20.9 µM (active). On the same count and under the same terms, as for `NC(=O)c1ccc2nc(-c3ccc(Oc4ccc(Cl)cc4)cc3)[nH]c2c1`, the figure is 6.62 µM (active). Still for that read-out and setting: as for `N#Cc1ccc(NC(=O)Nc2ccccc2Br)c2n[nH]nc12`, the figure is 10.5 µM (active); as for `CC(C)OC(=O)C(C)(C)Oc1ccc(C(=O)c2ccc(Cl)cc2)cc1`, 26.4 µM (active).

The values above are taken from PubChem BioAssay (NCATS).
